In ChEMBL document CHEMBL3988442, “University of Dundee, Small-Polar-MMV Screening Library” (2021):
Screen size: about 48,000 compounds; about 13,000 (27%) showed an effect of 50% or more. Some of the results follow.

What follows are compounds tested on Wolbachia pipientis (assay: Anti-Wolbachia Cell-Based Screen). Conditions: 5 µM.
Assay type: functional
Set-up: scale not given: in the data most compounds retested in dose-response had high values
With `CCN(CC)Cc1cc(C(=O)N2CC[C@@]3(O)CCCC[C@H]3C2)c(C)o1` the “Percent Effect” value was -6.043%.
In the case of `CN(Cc1ccc(Cl)s1)C(=O)c1cccc(OCC(N)=O)c1`, the “Percent Effect” value is reported as -4.963%.
In the case of `COCC1CN(c2ncccn2)Cc2cnn(CC3CC3)c21` (configuration not stated), the “Percent Effect” value is reported as 112.4%.
For `CCOC(=O)c1cccc(N2CCCC3(CCC(=O)N(C4CC4)C3)C2)n1` (configuration not stated), the “Percent Effect” value was 78.13%.
In the case of `CS(=O)(=O)Cc1cc(Cl)c2c(c1)OCCCO2`, the “Percent Effect” value is reported as 18.55%.
In the case of `O=C(COCc1nc(-c2ccncc2)no1)NC1CCCCC1`, the “Percent Effect” value is reported as -10.3%.
For `COC(=O)c1cccc(NC(=O)CN2CCN(S(C)(=O)=O)CC2)c1`, the “Percent Effect” value was 0.7545%.
In the case of `COCC1CN(C(=O)N2CCCC2)Cc2cnn(CC3CCCC3)c21` (configuration not stated), the “Percent Effect” value is reported as 9.026%.
`CC(C)(C)c1nnc(CN2CCN(CC(O)c3ccccc3)CC2)o1` (configuration not stated) was tested, and the “Percent Effect” value was -4.717%.
For `COc1ccc(C)c2c1N(C(=O)c1cnc3onc(C)c3c1)CCC2`, the “Percent Effect” value was 2.409%.
In the case of `N#Cc1cc(NS(=O)(=O)c2ccc(C(=O)O)cc2F)ccc1F`, the “Percent Effect” value is reported as -1.66%.
In the case of `Cc1cc(C(=O)N2CCc3ncnc(-c4cnn(C)c4)c3CC2)no1`, the “Percent Effect” value is reported as 110.1%.
With `Cc1noc2ncnc(NC(CC(C)(C)C)c3cccnc3)c12` (configuration not stated) the “Percent Effect” value was -8.396%.
For `CC(C)N(C)C(=O)c1ccc(Cl)c(NC(=O)COCC2CC2)c1`, the “Percent Effect” value was -4.037%.
In the case of `CSCC(=O)N1CCOC(c2nc(C)n[nH]2)C1` (configuration not stated), the “Percent Effect” value is reported as 81.74%.
With `COCc1ccc(C(=O)N2CCN(CC(C)O)CC2)cc1` (configuration not stated) the “Percent Effect” value was 108.5%.
`CNS(=O)(=O)c1ccc(CNC(=O)c2cc(-c3ccccn3)no2)cc1` was tested, and the “Percent Effect” value was -10.88%.
For `CCS(=O)(=O)NCC1Cn2nnc(-c3ccccc3)c2CO1` (configuration not stated), the “Percent Effect” value was 4.629%.
For `O=C(NCc1cn2c(n1)CN(Cc1cccc(F)c1)CC2)C1CCC1.O=C(O)C(F)(F)F`, the “Percent Effect” value was -4.288%.
`O=C(NCc1cccnc1)[C@H]1C[C@@H]2CCN(c3ccncn3)C[C@H]2O1.O=C(O)C(F)(F)F.O=C(O)C(F)(F)F` was tested, and the “Percent Effect” value was 98.22%.
For `O=C(C1CCOCC1)N1CC[C@@H]2[C@H]1CCC(=O)N2c1ccccc1`, the “Percent Effect” value was -23.21%.
In the case of `COCCNC(=O)N1CCC(NC(C)C)CC1`, the “Percent Effect” value is reported as 8.533%.
`CS(=O)(=O)c1nccn1Cc1ccc(OC(F)F)cc1` was tested, and the “Percent Effect” value was -0.8084%.
`Cc1noc(C)c1CN(C)C(=O)NC1CCN(c2ncccn2)CC1` was tested, and the “Percent Effect” value was -8.201%.
With `Cc1noc(C)c1CNCc1nn(-c2ccccc2)c2c1CCC2` the “Percent Effect” value was -8.034%.
For `CC(C)CCN1CC2(CCN(C3CCCOC3)CC2)OC1=O` (configuration not stated), the “Percent Effect” value was 10.38%.
In the case of `CCN(CC)CC[C@H]1CN(C(=O)C2CCC2)CC[C@H]1CC(=O)O`, the “Percent Effect” value is reported as -6.679%.
For `CN(C)c1cc(C2CCCN(C(=O)c3ccc(=O)[nH]n3)C2)ccn1` (configuration not stated), the “Percent Effect” value was 139.8%.
For `Cc1ccc(NC2CCN(C(=O)Cc3ccc(C)s3)CC2)nn1`, the “Percent Effect” value was 88.11%.
`Cc1ccc2cccc(Oc3nc(C)c(C(=O)O)s3)c2n1` was tested, and the “Percent Effect” value was 111%.
For `Cc1nc(O)cc(CN2CCC=C(CN(C)C(=O)c3ccco3)C2)n1`, the “Percent Effect” value was 2.928%.
`CC(C)C(=O)NC1CCCc2nc(N3CCOCC3)ncc21` (configuration not stated) was tested, and the “Percent Effect” value was 72.33%.
In the case of `Cc1ccc(CC(=O)NC(C)C(=O)N2CCS(=O)(=O)CC2)s1` (configuration not stated), the “Percent Effect” value is reported as 0.993%.
For `CCc1ccc2c(c1)C(CCNC(=O)CSC(F)(F)F)C(=O)N2` (configuration not stated), the “Percent Effect” value was 2.698%.
With `CC(NCC1CCS(=O)(=O)CC1)c1cccc(OC(F)F)c1` (configuration not stated) the “Percent Effect” value was 6.07%.
For `CS(=O)(=O)c1ccc(NC(=O)CSc2ccc3c(c2)CCC3)cc1`, the “Percent Effect” value was 1.625%.
`O=C(C1CCC1)N1CCc2[nH]cnc2C12CCN(C1CCOCC1)CC2` was tested, and the “Percent Effect” value was 2.513%.
With `CNC(=O)c1cc2ccccc2n1C` the “Percent Effect” value was 113.9%.
In the case of `Cc1cnn(CC2CCCN2C(=O)c2cc3ccccc3[nH]c2=O)c1` (configuration not stated), the “Percent Effect” value is reported as -0.3129%.
`C[S+]([O-])CCNCc1ccc(OCc2cscn2)cc1` (configuration not stated) was tested, and the “Percent Effect” value was 1.801%.
With `Cc1ccc(-c2n[nH]cc2CNCC2CCN(CC(C)O)CC2)cc1` (configuration not stated) the “Percent Effect” value was 92.7%.
For `CS(=O)(=O)NCc1cc(=O)n2c(n1)CN(CC1CC1)CCC2.O=C(O)C(F)(F)F`, the “Percent Effect” value was 110.4%.
`O=C(c1cccs1)N1CCCC(c2cc(C(F)F)n3ncnc3n2)C1` (configuration not stated) was tested, and the “Percent Effect” value was 74.84%.
`Cc1n[nH]c(=O)c2c(NC(=O)CN3CCOC(C)C3)oc(C)c12` (configuration not stated) was tested, and the “Percent Effect” value was 0.9329%.
With `Cn1cc(CN2CC[C@@H]3[C@@H](CCC(=O)N3CCc3c[nH]cn3)C2)cn1` the “Percent Effect” value was 6.547%.
For `Cc1nc(C)n(CC2CCCN(Cc3ncc(C(C)(C)C)o3)C2)n1` (configuration not stated), the “Percent Effect” value was 87.18%.
With `CC(NC(=O)CNC(=O)OC(C)(C)C)c1ccc(Cl)s1` (configuration not stated) the “Percent Effect” value was -4.782%.
`Cc1ccc(F)cc1S(=O)(=O)N(C)CC(N)=O` was tested, and the “Percent Effect” value was 2.56%.
For `O=C([C@@H]1Cc2[nH]cnc2CN1CC1CC1)N1CCCC1`, the “Percent Effect” value was 2.393%.
For `O=C(NC1CCN(C2CC2)CC1)c1[nH]nc(C2CC2)c1Cl`, the “Percent Effect” value was 0.5841%.
For `c1nc(CCNc2nc(C3CC3)nc3c2CCNCC3)c[nH]1`, the “Percent Effect” value was 9.275%.
`O=C(c1cnccn1)N1CCC2(CCN(Cc3ccsc3)CC2)CC1` was tested, and the “Percent Effect” value was 105.9%.
`CCOc1ccc(-c2ccc3c(c2)OCO3)cc1C(N)=O` was tested, and the “Percent Effect” value was -6.962%.
`CCc1n[nH]c(C(=O)NCCn2nccc2C)c1C` was tested, and the “Percent Effect” value was 177.1%.
With `CCC[C@H]1CN(C2CCOCC2)C[C@@H]1NC(=O)CCn1ccnc1C` the “Percent Effect” value was 0.5076%.
With `Cc1cc(C(=O)N2CCc3nnc(N(C)C)cc3C2)c(C)n1C1CC1` the “Percent Effect” value was 2.988%.
In the case of `Cn1cc(CCNC(=O)N2CCCc3c(F)cccc32)cn1`, the “Percent Effect” value is reported as -24.48%.
With `Cc1cc(CN2CCC(CNC(=O)c3noc4c3CCCC4)C2)[nH]n1` (configuration not stated) the “Percent Effect” value was -1.453%.
For `COc1ccc(C(=O)O)c(OCC(=O)NC(C)c2ccccc2)c1` (configuration not stated), the “Percent Effect” value was -11.95%.
With `CCc1c(C)[nH]c(C(C)(C)N)nc1=O.Cl` the “Percent Effect” value was 24.57%.
In the case of `Cc1cc(CS(=O)(=O)c2ccccc2)no1`, the “Percent Effect” value is reported as -12.79%.
`O=C1CC(CNc2cncc(Cl)n2)c2ccccc2N1` (configuration not stated) was tested, and the “Percent Effect” value was -4.513%.
In the case of `CCCS(=O)(=O)c1ccc(N2CCN(c3ccccn3)CC2)nn1`, the “Percent Effect” value is reported as 2.245%.
In the case of `CCc1n[nH]c(C2CN(Cc3ncc(CC)o3)CCO2)n1` (configuration not stated), the “Percent Effect” value is reported as -12.36%.
For `COCCc1ncc(CN2C[C@H](C3CC3)[C@@H](N)C2)cn1`, the “Percent Effect” value was -19.64%.
`O=C(O)c1ccccc1-c1c(-c2ccccc2)ncn1CC1CCCO1` (configuration not stated) was tested, and the “Percent Effect” value was -2.227%.
In the case of `COc1ccc(C(=O)Nc2ccccc2-c2ccc(=O)n(C)n2)nn1`, the “Percent Effect” value is reported as -4.369%.
